# High-throughput results (PubChem)
# A549 tox-1: kills or reduces viability of A549 cells in Nrf2 counter-screen; 390,000 compounds, 0.16% hits; A549 ARE-Fluc cells, CellTiter-Fluor viability, 18-24 h; Potency, µM (series often up to 46 µM), without a hit: at the highest dose activity change, negative = cytotoxicity, actives largely listed as inhibitors; also: % is scaled to controls: 0 for no effect and ±100 for the full control effect
#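 A549 ARE_Fluc cells in 5% FBS OPTI-MEM were exposed to compounds in concentration-response for 18-24 h at 37 deg C. Viability was read by CellTiter-Fluor fluorescence (Ex 405/Em 525) after 30 min, before the luciferase read.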
# ELG1 repair inh: blocks ELG1-dependent DNA repair in HEK293T cells. HEK293T ELG1-luciferase reporter, luminescence, 16 h; DNA damage induced by 5-fluorouridine. Potency, µM (series often up to 46.1 µM), inactives show at the highest dose activity change, negative = inhibition, hits mostly inhibitors. 330,000 compounds, 2.3% hits; also: % is scaled to controls: 0 for no effect and ±100 for the full control effect; nearly all actives have a fitted effect of over 55% in size
#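 Cells (2,000 per well) received 5-fluorouridine plus test compound or DMSO and were incubated 16 hr at 37 °C, 5% CO2. Luciferase activity was read by luminescence 30 min after ONE-Glo addition; signal suppression marked inhibition of damage-induced ELG1 function.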
# Nrf2 activator: activators of Nrf2 (ARE) signaling. AID 624171. AREc32 ARE-luciferase reporter (MCF7-derived line), luminescence, 24 h. Potency, µM (doses to about 46.1 µM), inactives show at the highest dose activation, hits mostly activators. 410,000 compounds, 0.31% hits; also: % of control where 0% means no effect; nearly all actives have a fitted effect of over 65% in size
#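 Quantitative high-throughput format: AREc32 reporter cells, 1000 per well, received compound by pin transfer and were incubated 24 hr at 37 deg C, 5% CO2, before Steady-Glo luminescence detection.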
# Nrf2 block: inhibitors of Nrf2 signaling; 360,000 compounds, 2.1% hits; Potency, µM (doses to about 46 µM), without a hit: at the top dose activity change, negative = inhibition, usual class: inhibitors; A549 ARE-Fluc reporter, luciferase luminescence, 18-24 h; AID 504444; also: % is scaled to controls: 0 for no effect and ±100 for the full control effect; nearly all actives have a fitted effect of over 60% in size
#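 Quantitative HTS in A549 cells stably bearing an antioxidant response element-firefly luciferase construct. Inhibition of Nrf2-driven transcription was scored by luminescence after 18-24 h of compound exposure at 37 °C.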
# FLuc counter 3: blocks purified firefly luciferase in Nrf2 counterscreen; AID 720522; 1,400 compounds, 4% hits; shares compounds with Nrf2 block; Potency, µM (top dose mostly 57.5 µM), for the others: top-dose activity change, negative = inhibition, most hits filed as inhibitors; purified firefly luciferase, luminescence inhibition; also: % is scaled to controls: 0 for no effect and ±100 for the full control effect; nearly all actives have a fitted effect of over 65% in size
# A549 tox-2: A549 cytotoxicity, Nrf2 inhibitor counterscreen | 1,400 compounds, 2% hits | shares compounds with Nrf2 block | Potency, µM (series often up to 46.1 µM), for inactives: at the highest dose activity change, negative = cytotoxicity, usual class: inhibitors | A549 ARE-Fluc cells, cytotoxicity counterscreen;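 also: cells exposed to compounds for 18 to 24 hours; % is scaled to controls: 0 for no effect and ±100 for the full control effect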
# ARE-Fluc inh: confirmation of Nrf2 inhibitors in A549 ARE reporter cells; 1,400 compounds, 74% hits; A549 ARE-firefly luciferase reporter, luminescence; AID 720524; shares compounds with Nrf2 block; Potency, µM (top dose mostly 46.1 µM), without a hit: at the top dose activity change, negative = inhibition, actives largely listed as inhibitors; also: % is scaled to controls: 0 for no effect and ±100 for the full control effect; nearly all actives have a fitted effect of over 65% in size
# ELG1 FLuc counter: luciferase inhibition in cell-free luciferin readout for ELG1 hits | Potency, µM (titrated, usually from 46.1 µM), for inactives: at the top dose activity change, negative = inhibition, most hits filed as inhibitors | 350 compounds, 3% hits | cell-free firefly luciferase luminescence counter-screen, ViewLux | shares compounds with ELG1 repair inh; also: % is scaled to controls: 0 for no effect and ±100 for the full control effect
# ELG1 Luc conf: inhibits ELG1-dependent DNA repair in HEK293T cells, confirmed; shares compounds with ELG1 repair inh; HEK293T ELG1-luciferase levels, luminescence; cells co-treated with 5-fluorouridine; Potency, µM (top dose mostly 46.1 µM), inactives show top-dose activity change, negative = inhibition, actives largely listed as inhibitors; 670 compounds, 68% hits; AID 624248; also: % is scaled to controls: 0 for no effect and ±100 for the full control effect; nearly all actives have a fitted effect of over 55% in size
# ELG1 MMS Luc: confirmation of human ELG1 repair inhibitors, MMS stimulated; shares compounds with ELG1 repair inh; 670 compounds, 53% hits; HEK293T luciferase-tagged ELG1 level, MMS stimulated; Potency, µM (titrated, usually from 46.1 µM), inactives show at the highest dose activity change, negative = inhibition, hits mostly inhibitors; also: % is scaled to controls: 0 for no effect and ±100 for the full control effect; nearly all actives have a fitted effect of over 60% in size
# ELG1 5-FU: confirmation of ELG1 repair inhibitors: viability with 5FU | shares compounds with ELG1 repair inh | cell viability with 5-FU, ELG1-dependent repair | Potency, µM (series often up to 46.1 µM), without a hit: at the highest dose activity change, negative = viability loss, most hits filed as cytotoxic | 670 tested, under 10 active;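 also: ELG1-luc HEK293T cells cotreated with 5-fluorouridine at 10 µM final; viability measured 16 h after compound addition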
# ELG1 MMS viab: confirmation of ELG1 repair inhibitors: viability with MMS. shares compounds with ELG1 repair inh. Cell viability with MMS, ELG1-dependent DNA repair. Potency, µM (top dose mostly 46.1 µM), inactives show at the highest dose activity change, negative = viability loss, most hits filed as cytotoxic. 670 compounds, 33% hits. AID 624251;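 also: ELG1-luc HEK293T cells co-treated with 10 µM MMS; viability read 16 h after compound addition; % is scaled to controls: 0 for no effect and ±100 for the full control effect; nearly all actives have a fitted effect of over 60% in size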
# ELG1 unstim viab: affects unstimulated cell viability, ELG1 hit counter-screen; 900 compounds, 8% hits; Potency, µM (titrated, usually from 45.9 µM), inactives show at the top dose activity change, negative = loss of viability, hits mostly cytotoxic; cell viability counter-screen, unstimulated, luminescence; shares compounds with ELG1 repair inh; AID 624252;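 also: compound exposure lasted 16 hours before reading; % is scaled to controls: 0 for no effect and ±100 for the full control effect; nearly all actives have a fitted effect of over 55% in size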
# FLuc biochem: firefly luciferase inhibition counter-screen | shares compounds with ELG1 repair inh | purified firefly luciferase, luminescence counter-screen | Potency, µM (doses to about 57.5 µM), inactives show top-dose activity, negative = inhibition, most hits filed as inhibitors | 350 compounds, 10% hits; also: % is scaled to controls: 0 for no effect and ±100 for the full control effect
# Starred values were filed as active, the others as inactive; ? = inconclusive; . = no result given. In the library only some 3.7% were active in any assay of this set; here they are far more common. Calls follow the shape of the dose curve; as a rule, active = well fitted curve in the direction sought with a large enough effect; inconclusive = small, poorly fitted or top-dose-only effect, or another doubt; inactive = no such curve, though single readings can be large; an effect the other way counts as inactive or inconclusive. Potency is read from the fitted curve at half-maximal effect.
SMILES,A549 tox-1,ELG1 repair inh,Nrf2 activator,Nrf2 block,ELG1 FLuc counter,ELG1 Luc conf,ELG1 MMS Luc,ELG1 5-FU,ELG1 MMS viab,ELG1 unstim viab,FLuc biochem,others
COC(=O)[C@@]1(C)CC[C@]2(C)CC[C@@]3(C)C(=CC(=O)C4[C@@]5(C)CC[C@H](O)C(C)(C)[C@@H]5CC[C@]43C)[C@H]2C1 (some centres not stated),3%,?,11%,26%,.,.,.,.,.,.,.,
COC[C@H]([C@@H](O)[C@@H](O)C(=O)NCC[C@@H](C)c1nc(/C=C/C[C@H]2OC3(C[C@H](O)[C@H]2C)OC([C@@H](C[C@@H](O)[C@@H](C)[C@@H](O)[C@@H](C)/C=C(C)/C(C)=C/C=C/C(C)=C\C#N)OC)[C@@H](OP(=O)(O)O)C3(C)C)co1)N(C)C (some centres not stated),.,.,.,.,0.5µM*,0.14µM*,0.089µM*,1.8µM*,0.079µM*,0.16µM*,-1%,
COc1ccc(NS(=O)(=O)c2cc(NC(=O)COc3ccccc3)ccc2N2CCOCC2)cc1,-11%,?,4%,-2%,.,.,.,.,.,.,.,
Cc1ccc(Cn2c(SCc3ccc(C(=O)NC4CCCC4)cc3)nc3ccncc32)cc1,-13%,.,-4%,?,.,.,.,.,.,.,.,
CCc1ccc(OCC(=O)N2CCN(CCc3ccccn3)CC2)cc1,12%,.,0%,-18%,.,.,.,.,.,.,.,
COc1ccc(NC(=O)CCc2nc(C3=CCN(Cc4cccc(C)c4)CC3)no2)c(OC)c1,5%,.,0%,.,.,.,.,.,.,.,.,
CCOc1ccc(-c2c(C)n(-c3ccc(OCC)cc3)c3[n+]2CCCCC3)cc1,-1%,0.29µM*,7%,2.6µM*,?,?,0.5µM*,?,0.45µM*,5µM*,-8%,FLuc counter 3=-1%;A549 tox-2=?;ARE-Fluc inh=1.2µM*
COc1ccc(C[C@H]2NC[C@H](O)[C@H]2OC(C)=O)cc1,?,.,-1%,0.12µM*,0.013µM*,0.056µM*,0.025µM*,-12%,0.05µM*,0.011µM*,-2%,FLuc counter 3=-18%;A549 tox-2=1%;ARE-Fluc inh=7.3µM*
C[C@]12CCC3C(CCC4=CC(O)CC[C@@]43/C=N/O)C1(O)CCC2C1=CC(=O)OC1 (some centres not stated),-6%,1.5µM*,-3%,?,.,1µM*,0.44µM*,?,1.3µM*,0.5µM*,.,
